# According to PubChem BioAssay (NCATS):
# Inconclusive results are not listed. Values without a mark were called inactive. Active and inactive are the calls of the source. The call rests on the fitted dose curve; in most records, active means well fitted curve in the direction sought with a large enough effect; inconclusive means small, poorly fitted or top-dose-only effect, or another doubt; inactive means no such curve, though single readings can be large; an effect the other way counts as inactive or inconclusive.
# Legend:
# [1] = BET inhibitor-based combinations targeting novel dependencies in MECOM-rearranged (r) AML: SET-2 cell line (AID 2202231); conditions: SET-2 AML cells viability, CellTiter-Glo luminescence, 48 h; viability: active compounds read low, concentration not given here; further: nearly all actives have a fitted effect of over 35% in size;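 on viability: plate controls were DMSO treated cells for no effect and wells without cells for full effect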
# Outline: (§1)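 AML cell lines seeded at 500 cells/well, treated with 11-point dose curves for 48 h. Viability by CellTiter-Glo luminescence, normalised to DMSO and empty wells; activity expressed as AUC and per-cell-line Z-transformed AUC.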
# [2] = BET inhibitor-based combinations targeting novel dependencies in MECOM-rearranged (r) AML: OCI-AML3 cell line (AID 2202232); conditions: Potency: OCI-AML3 viability; further: nearly all actives have a fitted effect of over 35% in size
# Outline: as §1
# [3] = BET inhibitor-based combinations targeting novel dependencies in MECOM-rearranged (r) AML: MV-4-11 cell line (AID 2202233); further: nearly all actives have a fitted effect of over 45% in size
# Outline: (§2)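 Cells at 500/well were exposed for 48 hr to MIPE v5.0 drugs as 11-point dose curves. Viability was read by CellTiter-Glo luminescence and normalized to DMSO and empty-well controls. Activity was expressed as AUC and per-cell-line Z-AUC.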
# [4] = BET inhibitor-based combinations targeting novel dependencies in MECOM-rearranged (r) AML: HNT-34 cell line (AID 2202234); further: nearly all actives have a fitted effect of over 35% in size
# Outline: as §2
# [5] = BET inhibitor-based combinations targeting novel dependencies in MECOM-rearranged (r) AML: UCSD-AML1 cell line (AID 2202235); further: nearly all actives have a fitted effect of over 40% in size
# Outline: as §2
# [6] = BET inhibitor-based combinations targeting novel dependencies in MECOM-rearranged (r) AML: AML-191 cell line (AID 2202236; further: nearly all actives have a fitted effect of over 35% in size)
# Outline: as §1
# [7] = BET inhibitor-based combinations targeting novel dependencies in MECOM-rearranged (r) AML: AML-194 cell line (AID 2202237; further: nearly all actives have a fitted effect of over 40% in size)
# Outline: as §1
# Potency means the concentration at half of the fitted maximal effect.
Structure (SMILES),Potency [1],Potency [2],Potency [3],Potency [4],Potency [5],Potency [6],Potency [7],viability [1] [%]
COc1ccc(S(=O)(=O)N(CCO)c2ccccc2CN(C)C/C=C/c2ccc(Cl)cc2)cc1,20.9 µM (active),14.8 µM (active),18.6 µM (active),13.2 µM (active),16.6 µM (active),14.8 µM (active),18.6 µM (active),
CC(C)(C)C(=O)OCOP(=O)(COCCn1cnc2c(N)ncnc21)OCOC(=O)C(C)(C)C,4.68 µM (active),0.525 µM (active),0.209 µM (active),2.63 µM (active),1.86 µM (active),1.66 µM (active),2.95 µM (active),
C=CC(=O)Nc1cccc(C)c1Nc1ncc2cc(-c3c(Cl)c(OC)cc(OC)c3Cl)ccc2n1,14.8 µM (active),10.5 µM (active),4.17 µM (active),8.33 µM (active),5.25 µM (active),13.2 µM (active),11.8 µM (active),
CN1CCCN(C(=O)c2cccc(-c3ccc(/C=C4/C(=O)Nc5ccc(Cl)cc54)o3)c2)CC1,20.9 µM (active),6.61 µM (active),0.662 µM (active),2.63 µM (active),1.32 µM (active),2.95 µM (active),1.86 µM (active),
C[C@@H](O)[C@@H]1NC(=O)[C@H](CCCCN)NC(=O)[C@@H](Cc2c[nH]c3ccccc23)NC(=O)[C@H](Cc2ccccc2)NC(=O)[C@@H](NC(=O)[C@H](N)Cc2ccccc2)CSSC[C@@H](C(=O)N[C@H](CO)[C@@H](C)O)NC1=O,,inactive,inactive,inactive,inactive,inactive,inactive,114
C=CC(=O)N1CC/C(=C\c2ccc(F)c([N+](=O)[O-])c2)C(=O)/C(=C/c2ccc(F)c([N+](=O)[O-])c2)C1,0.148 µM (active),0.0525 µM (active),0.059 µM (active),0.186 µM (active),0.166 µM (active),0.209 µM (active),0.372 µM (active),
Nc1cc(C(F)(F)F)c(-c2nc(N3CCOCC3)nc(N3CCOCC3)n2)cn1,9.34 µM (active),3.72 µM (active),3.72 µM (active),2.63 µM (active),0.934 µM (active),2.63 µM (active),2.35 µM (active),
COc1cc(/C=C/C(=O)CC(=O)/C=C/c2ccc(O)c(OC)c2)ccc1O,20.9 µM (active),8.33 µM (active),3.32 µM (active),14.8 µM (active),13.2 µM (active),16.6 µM (active),18.6 µM (active),
CO[C@H]1/C=C/O[C@@]2(C)Oc3c(C)c(O)c4c(O)c(c5c(nc6cc(C)ccn65)c4c3C2=O)NC(=O)/C(C)=C\C=C\[C@H](C)[C@H](O)[C@@H](C)[C@@H](O)[C@@H](C)[C@H](OC(C)=O)[C@@H]1C,,inactive,inactive,inactive,inactive,inactive,inactive,111
CN1CCN(c2ccc3nc(-c4c(N)c5c(F)cccc5[nH]c4=O)[nH]c3c2)CC1,4.17 µM (active),4.68 µM (active),0.059 µM (active),0.833 µM (active),3.32 µM (active),1.86 µM (active),1.86 µM (active),
O=c1cc(O)c(Cl)c[nH]1,,inactive,inactive,inactive,inactive,inactive,inactive,115
CC(C)[C@H]1C(=O)N[C@@H](CCCN=C(N)N)C(=O)NCC(=O)N[C@@H](CC(=O)O)C(=O)N[C@H](Cc2ccccc2)C(=O)N1C,,inactive,inactive,inactive,inactive,inactive,inactive,124
CC[C@@H]1[C@H](F)C(=O)N[C@@H]1COc1nccc2cc(C(N)=O)c(OC)cc12,14.8 µM (active),14.8 µM (active),8.33 µM (active),11.8 µM (active),20.9 µM (active),14.8 µM (active),20.9 µM (active),
C[N+](C)(C)CC(=O)O,,inactive,inactive,inactive,inactive,inactive,inactive,112
CC[C@@]1(O)C[C@H](O[C@H]2C[C@H](N(C)C)[C@H](O[C@H]3C[C@H](O)[C@H](O[C@H]4CCC(=O)[C@H](C)O4)[C@H](C)O3)[C@H](C)O2)c2c(cc3c(c2O)C(=O)c2c(O)cccc2C3=O)[C@@H]1C(=O)OC,3.72 µM (active),3.32 µM (active),0.742 µM (active),3.32 µM (active),2.35 µM (active),2.95 µM (active),3.72 µM (active),
C=CC[N+]1([C@H]2C[C@H]3[C@@H]4CC[C@H]5C[C@H](O)[C@@H](N6CCOCC6)C[C@]5(C)[C@H]4CC[C@]3(C)[C@H]2OC(C)=O)CCCC1,,inactive,inactive,inactive,inactive,inactive,inactive,115
Cc1cnc(NC(=O)Nc2cc(Br)c(C)cc2OC[C@@H]2CNCCO2)cn1,4.17 µM (active),3.72 µM (active),2.09 µM (active),9.34 µM (active),1.48 µM (active),2.95 µM (active),4.17 µM (active),
C=CC(=O)Nc1cccc(Oc2nc(Nc3ccc(N4CCN(C)CC4)cc3)nc3ccsc23)c1,26.3 µM (active),10.5 µM (active),8.33 µM (active),8.33 µM (active),9.34 µM (active),23.5 µM (active),14.8 µM (active),

Structure (SMILES),Potency [1],Potency [2],Potency [3],Potency [4],Potency [5],Potency [6],Potency [7],viability [1] [%]
COC(=O)/C=C/C(=O)OC,,inactive,inactive,inactive,inactive,inactive,inactive,117
Nc1ccn([C@@H]2O[C@H](CO)[C@@H](O)C2O)c(=O)n1 (stereo not given in full),0.332 µM (active),3.32 µM (active),0.833 µM (active),0.0742 µM (active),0.0295 µM (active),0.0742 µM (active),0.0525 µM (active),
C[C@@H]1[C@H](O)[C@@H](C)/C=C/C=C/C=C/C=C/C=C/C=C/C=C/[C@H](O[C@@H]2O[C@H](C)[C@@H](O)[C@H](N)[C@@H]2O)C[C@@H]2O[C@](O)(C[C@@H](O)C[C@@H](O)[C@H](O)CC[C@@H](O)C[C@@H](O)CC(=O)O[C@H]1C)C[C@H](O)[C@H]2C(=O)O,,inactive,23.5 µM (active),inactive,inactive,inactive,inactive,112
COc1ccc(S(=O)(=O)N[C@@H](CNc2nc(C)nc(N3CCC(c4ccc5c(n4)NCCC5)CC3)c2C)C(=O)O)cc1,,inactive,inactive,inactive,inactive,inactive,inactive,111
COc1cccc2c1C(=O)c1c(O)c3c(c(O)c1C2=O)C[C@@](O)(/C(CO)=N/NC(=O)CCCCCN1C(=O)C=CC1=O)C[C@@H]3O[C@H]1C[C@H](N)[C@H](O)[C@H](C)O1,2.95 µM (active),0.417 µM (active),0.186 µM (active),0.934 µM (active),0.525 µM (active),1.05 µM (active),0.934 µM (active),
Cc1ccc(Sc2ccccc2N2CCNCC2)c(C)c1,18.6 µM (active),20.9 µM (active),20.9 µM (active),16.6 µM (active),16.6 µM (active),18.6 µM (active),11.8 µM (active),
O=C(Nc1cc(Oc2cc(F)c(NC(=O)C3(C(=O)Nc4ccc(F)cc4)CC3)cc2F)ccn1)C1CC1,11.8 µM (active),11.8 µM (active),0.235 µM (active),7.42 µM (active),14.8 µM (active),16.6 µM (active),14.8 µM (active),
N=C1S/C(=C\c2ccc(-c3ccc4c(c3)C(=O)NC4=O)o2)C(=O)N1c1ccc(Br)cc1,,inactive,inactive,inactive,inactive,inactive,inactive,117
Cc1ccc(NC(=O)c2ccc3c(c2)OCCO3)cc1NC(=O)c1ccc2nc(OCCN3CCCC3)ccc2c1,0.144 µM (active),0.257 µM (active),0.091 µM (active),0.0456 µM (active),0.129 µM (active),0.162 µM (active),0.204 µM (active),
Nc1cccc2c1CN([C@H]1CCC(=O)NC1=O)C2=O,,inactive,inactive,1.18 µM (active),inactive,inactive,inactive,111
CC[C@H](CC[C@@H](C)[C@H]1CC[C@H]2[C@@H]3CC=C4C[C@@H](O)CC[C@]4(C)[C@H]3CC[C@]12C)C(C)C,,inactive,inactive,inactive,inactive,inactive,inactive,104
CC(C)C1CCC(C(=O)N[C@H](Cc2ccccc2)C(=O)O)CC1 (stereo not given in full),,inactive,inactive,inactive,inactive,inactive,inactive,115
COc1cc(OC)cc(N(CCNC(C)C)c2ccc3ncc(-c4cnn(C)c4)nc3c2)c1,18.6 µM (active),18.6 µM (active),16.6 µM (active),2.35 µM (active),10.5 µM (active),18.6 µM (active),18.6 µM (active),
CN1C(C(=O)Nc2ccccn2)=C(O)c2sccc2S1(=O)=O,,inactive,inactive,inactive,inactive,inactive,inactive,113
CC(C)(C)C(=O)N1N=CC[C@H]1c1ccccc1,,inactive,inactive,inactive,inactive,inactive,inactive,112
O=C(CCc1ccc(O)cc1)c1c(O)cc(O)cc1O[C@@H]1O[C@H](CO)[C@@H](O)[C@H](O)[C@H]1O,,inactive,inactive,inactive,inactive,inactive,inactive,76.1
C[C@H](NC(=O)/C(C#N)=C/c1cccc(Br)n1)c1ccccc1,7.42 µM (active),4.68 µM (active),4.17 µM (active),4.17 µM (active),3.72 µM (active),4.68 µM (active),9.34 µM (active),
